# Pf growth 48h – inhibits P. falciparum growth in the first generation, 48 h. P. falciparum luciferase growth in erythrocytes, 48 h. Potency, µM (top dose mostly 28.7 µM), for the others: at the top dose activity change, negative = inhibition, actives largely listed as inhibitors. 5.9% of 310,000 active. AID 504832; note: % is set by controls: 0 for no effect and ±100 for the full control effect
#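 A one-generation exposure of luciferase-tagged malaria parasites in RPMI 1640/Albumax erythrocyte culture, 37 C and 5% CO2. Inhibition is inferred from decreased luminescence after adding detection reagent.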
# Pf growth 96h – inhibits malaria parasite growth, 96 h; P. falciparum luciferase reporter growth, 96 h; Potency, µM (doses to about 28.7 µM), for inactives: at the top dose activity change, negative = inhibition, hits mostly inhibitors; 6.9% of 320,000 active; note: % is set by controls: 0 for no effect and ±100 for the full control effect
#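 Plates of compound plus infected erythrocytes (2% hematocrit, 0.05% parasitemia final) incubate 96 hours, 37 C, 5% CO2. Detection reagent added; reduced luminescence from the parasites' luciferase reporter flags inhibition.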
# Sm TGR block – inhibitors of Schistosoma mansoni thioredoxin glutathione reductase; Q962Y6; purified TGR, DTNB reduction, TNB absorbance 405 nm; Potency, µM (top dose mostly 114 µM), for the others: at the top dose activity change, negative = inhibition, hits mostly inhibitors; 3% of 360,000 active; AID 485364; note: % is set by controls: 0 for no effect and ±100 for the full control effect; nearly all actives have a fitted effect of over 60% in size
#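 First, TGR (20 nM dispensed) and NADPH were mixed with compound. Second, a 15 min room-temperature incubation followed. Third, further NADPH and then DTNB were added to start the reaction. Finally, TNB absorbance was monitored kinetically.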
# SARS PLpro yeast – inhibitors of SARS-CoV papain-like protease in yeast; 0.19% of 330,000 active; S. cerevisiae expressing SARS-CoV PLpro, growth rescue; Potency, µM (titrated, usually from 32.9 µM), inactives show at the highest dose activity, positive = growth rescue, hits mostly activators; calls by dose curve; note: 0% is about no effect; nearly all actives have a fitted effect of over 55% in size
# Numbers without * were called inactive; ? = inconclusive; nt = no result given; [ ] = dose if it differs, or a comment. Rows were chosen to be rich in hits. Some 12% of all compounds tested hit in one or more screens of this group. Unless noted, calls come from the whole dose curve; as a rule, active = well fitted curve in the direction sought with a large enough effect; inconclusive = small, poorly fitted or top-dose-only effect, or another doubt; inactive = no such curve, though single readings can be large; an effect the other way counts as inactive or inconclusive. Potency is the fitted concentration of half-maximal effect.
SMILES,Pf growth 48h,Pf growth 96h,Sm TGR block,SARS PLpro yeast
OCCC1CN(Cc2cccc3nonc23)CCN1Cc1ccsc1 (stereo unspecified),9.7%,50.3%,-6.4%,0.9%
Cc1nc2ncccn2c1-c1csc(Nc2ccccc2)n1,3.29µM*,5.9%,-16.1%,9.2%
CC1(C)Cc2c(C#N)c(N3CCN(C(=O)c4ccccc4)CC3)nc(-c3ccco3)c2CS1,?,?,3.16µM*,0.3%
COc1cc(OC)c(NC(=O)CCCn2nc(C)c3sc4ccccc4c3c2=O)cc1Cl,nt,nt,-5.7%,nt
CCN(C(=O)C(C)N1C(=O)/C(=C/c2ccco2)SC1=S)C1CCS(=O)(=O)C1 (stereo unspecified),?,?,39.8µM*,-2.3%
COC(=O)[C@@]12CCCCN1[C@H](c1ccc(-c3ccc(F)cc3)cc1)[C@@H]1C(=O)N(C)C(=O)[C@@H]12,?,13.1µM*,?,-1.7%
COc1cc(NC(=O)CN(c2cc(C)cc(C)c2)S(=O)(=O)c2c(C)[nH]c(=O)[nH]c2=O)cc(OC)c1,-4.9%,?,-2.0%,1.8%
C=CCN1CCN(C(=O)c2c(-c3ccccc3)noc2C)CC1,-7.2%,-25.4%,0.7%,6.0%
CCOC(=O)/C(=C\Nc1ccc(OC(F)(F)F)cc1)Sc1ncc(C(F)(F)F)cc1Cl,2.08µM*,nt,2.1%,-6.5%
Cc1nn(CC(=O)N2CCN(C)CC2)c(=O)c2ccccc12,30.9%,7.38µM*,-0.3%,0.3%
C=CCOC(=O)C1=C(C)NC(SCC)=C(C#N)C1c1ccc(Cl)cc1 (stereo unspecified),?,10.4µM*,7.1%,-28.7%
COc1cccc(NC(=O)CN(C)C(=O)c2ccccn2)c1,nt,nt,nt,0.2%
COc1cccc(CC(=O)Nc2cc(C(F)(F)F)ccc2N2CCCC2)c1,?,13.1µM*,-0.3%,1.9%
Cc1cccc(Nc2cc(=O)n(C)c(=O)[nH]2)c1,-4.2%,?,-17.5%,1.9%
CCC1SC2=NC(C)=C(C(=O)OCC(C)C)C(/C=C/c3ccccc3OC)N2C1=O (stereo unspecified),?,11.7µM*,12.2%,-5.2%
Cc1ccc(O)c(Cn2nnc3ccccc32)c1,10.4µM*,?,-10.5%,-6.8%
COc1cc(OC)c(C(=O)NCc2cccnc2)cc1OC,9.8%,-15.1%,9.4%,0.0%
CCN(CC)S(=O)(=O)c1ccc2c(c1)N(CC(=O)NCCc1ccc(OC)c(OC)c1)C(=O)CO2,nt,nt,4.9%,nt
Cc1nc(N2CCN(c3ccc(Cl)cc3)CC2)[nH]c(=O)c1C,?,?,-4.5%,?
Cc1ccnc2c(N3C(=O)C4C5c6ccccc6C(c6ccccc65)C4C3=O)cccc12 (stereo unspecified),?,5.22µM*,1.5%,10.5%
O=C1C(Cc2ccccc2)Nc2ncnc(N3CCN(c4ccccc4)CC3)c2N1Cc1ccc(Br)cc1 (stereo unspecified),nt,nt,nt,-1.9%
O=C(CC1CC2CCC1C2)Nc1nc(-c2ccccn2)cs1 (stereo unspecified),2.62µM*,4.65µM*,-16.2%,-15.0%
O=C(O)c1ccc(NC2CC(=O)N(Cc3ccccc3)C2=O)cc1 (stereo unspecified),4.4%,9.3%,28.2µM*,-0.2%
CCOC(=O)C1CCCN(C(=O)Cn2nc(Cc3cccnc3)c3ccccc3c2=O)C1 (stereo unspecified),nt,7.38µM*,1.1%,7.0%
CN(CC(=O)N1CCCCCC1)S(=O)(=O)c1ccc(F)cc1,60.0%,12.0%,10.4%,-1.2%
SMILES,Pf growth 48h,Pf growth 96h,Sm TGR block,SARS PLpro yeast
CNC(=O)c1ccc(Nc2nnc(-c3ccc(C)c(S(=O)(=O)NCC4CCCO4)c3)c3ccccc23)cc1 (stereo unspecified),5.22µM*,?,-9.8%,10.0%
Cc1ccc(S(=O)(=O)c2cnc(-c3ccccc3)nc2N2CCCCC2)cc1,13.1µM*,-7.8%,nt,0.2%
CCOC(=O)c1c(NC(=O)CCS(=O)(=O)c2ccccc2)sc2c1CCN(C(C)C)C2,?,?,-14.5%,0.6%
O=C(O)c1ccc(S(=O)(=O)NC2CC2)cc1,0.0%,71.9%,0.4%,-3.3%
CCN1CCN(S(=O)(=O)Cc2ccccc2Cl)CC1,10.5%,?,17.5%,4.4%
CCn1nc(C)c2c(-c3ccccc3)cc(=O)n(C(C)C(=O)NCc3cccc(OC)c3)c21 (stereo unspecified),nt,nt,-0.3%,nt
CCCCCCN(C(=O)CCCCCN1C(=O)NC(c2ccc([N+](=O)[O-])cc2)C(C(=O)OCc2ccccc2)=C1C)C(C(=O)NCCCC)c1ccc(OCC(=O)OC)c(C(=O)OC)c1 (stereo unspecified),1.85µM*,3.29µM*,-10.0%,1.1%
CC(=O)Nc1ccc(Cc2ccncc2)cc1,20.0%,-24.5%,2.6%,1.2%
Cc1ccc(C(=O)CSc2nn3c(=O)c(C(C)(C)C)nnc3s2)cc1,-3.8%,?,-30.9%,10.1%
NC(=O)C1=C[C@H](c2ccc3c(c2)OCO3)C[C@H](OCc2ccc(CO)cc2)O1,72.6%,76.8%,56.2µM*,-0.1%
CCOc1ccccc1C(=O)Nc1cc(Cl)ccc1O,3.29µM*,nt,-14.3%,-21.5%
CCc1ccccc1NC(=O)CSc1nc2c(oc3ccccc32)c(=O)n1C,nt,nt,2.8%,nt
O=C1C2C(c3ccccc3)CC=CC2[C@H](c2cccc([N+](=O)[O-])c2)N1Cc1ccccc1 (stereo partly specified),?,?,-13.3%,-7.7%
CCNS(=O)(=O)c1ccc(CCC(=O)NCCc2ccc(OC)cc2)cc1,9.4%,2.8%[5.75 µM],6.2%,0.7%
Cc1c(Cc2ccccc2)c(=O)oc2c(CN(C)C)c(O)c(Cl)cc12,-26.8%,26.0%,-14.3%,0.2%
COc1ccccc1C(=O)NC(CCSC)C(=O)NNC(=O)c1ccccc1O (stereo unspecified),?,-9.3%,-0.7%,-7.8%
O=C(N/C=N/O)C(c1ccccc1)c1ncc(C(F)(F)F)cc1Cl (stereo unspecified),nt,-1.9%,14.4%,-1.1%
CCCc1cc(=O)[nH]c(SCC(=O)NC(=O)c2ccccc2)n1,13.6%,0.415µM*,-37.6%,7.9%
CCC1CN(C(=O)N2CCC(C(=O)NCc3ccco3)CC2)c2ccccc2O1 (stereo unspecified),-1.8%,11.7µM*,-17.9%,-1.1%
CCOC(=O)/C(C#N)=C\c1ccc(OCC(=O)Nc2ccc(C)cc2C)c(OC)c1,38.5%,2.62µM*,11.9%,2.0%
COc1ccc(N2C(=O)CC(N3CCOCC3)C2=O)cc1 (stereo unspecified),-4.8%,41.3%,25.1µM*,-6.5%
Cc1ccc(C(=O)Oc2oc(-c3ccco3)nc2C=Nc2ccc(Cl)cc2)cc1,15.4%,23.1%,2.24µM*,-28.0%
CCCCNCCOCCOc1ccccc1-c1ccccc1,10.4µM*,?,2.8%,-6.0%
C=CCN1C(=O)/C(=C\c2ccco2)C(C(=O)OC)=C1C,-15.8%,143.0%,39.8µM*,7.0%
COc1ccccc1C(=O)Nc1ccccc1OCc1cc(=O)n2ccccc2n1,nt,nt,8.3%,nt
CCOC(=O)CNC(=O)CSc1ncnc2c1cnn2-c1ccc(Cl)cc1,17.8%,nt,-26.1%,7.9%
